In the library only some 1.2% were active in any assay of this set; here they are far more common.
RGS4-Gao reg: modulates binding of RGS4 to human Galphao. Multiplexed bead flow cytometry; actives lie on both sides. binding response (% of control), % at 10 µM. actives 0.33% (n = 220,000); in the data active means binding response below about 49% or above about 150%; inactive means in between;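 further: fluorescent Galphao activated with aluminum fluoride binding bead-coupled RGS4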
Target sequence (P09471 whole entry, looked up): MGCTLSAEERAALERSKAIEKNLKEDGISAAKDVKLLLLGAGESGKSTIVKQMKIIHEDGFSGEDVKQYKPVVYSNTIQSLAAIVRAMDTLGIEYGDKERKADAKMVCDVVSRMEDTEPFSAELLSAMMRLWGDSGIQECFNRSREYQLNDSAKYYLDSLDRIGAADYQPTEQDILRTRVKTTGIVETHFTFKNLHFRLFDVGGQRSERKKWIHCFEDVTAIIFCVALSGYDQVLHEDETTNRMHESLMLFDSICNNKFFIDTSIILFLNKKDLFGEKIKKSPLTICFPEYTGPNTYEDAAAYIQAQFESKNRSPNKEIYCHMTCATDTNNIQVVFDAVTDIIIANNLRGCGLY
RGS16-Gao: modulates binding between human RGS16 and Galphao. binding response (% of control), % at 10 µM. actives 0.38% (n = 220,000). AID 1441. bead-based flow cytometry RGS16-Galphao binding, fluorescence; actives lie on both sides. O15492+P09471;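 further: Galphao activated by GDP with aluminum fluoride before binding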
Target sequence (O15492 whole entry, looked up): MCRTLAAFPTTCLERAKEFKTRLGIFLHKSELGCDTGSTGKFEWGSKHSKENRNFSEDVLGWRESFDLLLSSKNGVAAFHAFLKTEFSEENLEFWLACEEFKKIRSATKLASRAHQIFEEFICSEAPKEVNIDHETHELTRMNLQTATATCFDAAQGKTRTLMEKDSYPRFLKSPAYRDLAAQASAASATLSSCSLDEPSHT
Target sequence (P09471 whole entry, looked up): as the sequence (P09471 whole entry, looked up) above
Avidin bead fluor: compound fluoresces at 488/530 nm on avidin beads | compound fluorescence 488/530 nm, flow cytometry; stronger effect = higher value | fluorescence (KMESF) at 10 µM | actives 0.38% (n = 220,000) | AID 1775; in the data active means fluorescence above about 47
RGS8-Gao: regulators of human RGS8-Galphao interaction. P09471. multiplexed bead flow cytometry, RGS8-Galphao binding; actives lie on both sides. response (percent of control binding), % at 10 µM. actives 0.34% (n = 220,000). AID 1423; in the data active means response below about 60% or above about 140%; inactive means in between;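 further: Galphao activated as the GDP aluminium fluoride complex binding bead-coupled RGS8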
GSH fluor: GSH bead compound fluorescence profile | actives 0.25% (n = 190,000) | GSH beads flow cytometry, compound fluorescence 488/530 nm; stronger effect = higher value | fluorescence (KMESF) at 10 µM | AID 1776; in the data active means fluorescence above about 89;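 further: glutathione beads carrying GST-tagged Bcl family fusion proteins plus one bare bead set; values are compound well signal with DMSO vehicle wells as background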
RGS7-Gao: regulators of human RGS7-Galphao interaction; actives 0.35% (n = 220,000); Multiplexed bead flow cytometry, RGS7-Galphao binding; actives lie on both sides; AID 1439; binding response (% of control), % at 10 µM; in the data active means binding response below about 49% or above about 150%; inconclusive means no clear call, values can overlap the other calls; inactive means in between;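 further: fluorescent Galphao held in activated GDP-AlF4 state binding bead-coupled RGS7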
RGS4-Gao HTS: modulates binding between human RGS4 and Galphao. actives 99% (n = 1,600). AID 1504. RGS4–Galpha-o binding response, % at 10 µM. multiplexed bead flow cytometry, RGS–Galpha-o binding. shares compounds with RGS16-Gao;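 further: fluorescently labeled Galpha-o bound to GDP with aluminium fluoride binding biotinylated RGS beads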
Biotin-avidin: biotin-avidin bead binding disruption counter-screen; shares compounds with RGS16-Gao; 1,700 tested, under 10 active; streptavidin beads, fluorescein-biotin binding, flow cytometry; inhibition, % at 10 µM;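 active means inhibition above 50%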;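 further: median green fluorescence of gated singlet beads compared with DMSO control wells; 0% = DMSO wells and 100% = complete loss of bead fluorescence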
RGS8-Gao confirm: confirmation of regulators of human RGS8-Galphao interaction | shares compounds with RGS16-Gao | bead-based flow cytometry RGS8-Galphao binding, fluorescence; actives lie on both sides | binding response (% of control), % at 10 µM | actives 3% (n = 1,700) | AID 1836; in the data active means binding response below about 72% or above about 130%; inactive means in between;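 further: Galphao activated as GDP AlF4 complex before binding bead RGS8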
RGS7-Gao single: confirmation of regulators of human RGS7-Galphao interaction. response (percent of control binding), % at 10 µM. actives 7.8% (n = 1,700). bead-based flow cytometry RGS7-Galphao binding; actives lie on both sides. shares compounds with RGS16-Gao; in the data active means response below about 75% or above about 130%; inactive means in between;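 further: fluorescent Galphao activated with GDP and aluminum fluoride binding bead-coupled RGS7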
RGS16-Gao conf: confirmation of regulators of human RGS16-Galphao interaction | shares compounds with RGS16-Gao | bead-based flow cytometry, RGS16-Galphao binding; actives lie on both sides | response (% of control binding), % at 10 µM | actives 4% (n = 1,700) | AID 1838; in the data active means response below about 74% or above about 130%; inactive means in between;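 further: Galphao activated as the GDP aluminium fluoride complex binding bead-coupled RGS16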
RGS4-Gao single: confirmation of regulators of human RGS4-Galphao interaction. actives 4% (n = 1,700). shares compounds with RGS16-Gao. AID 1840. binding response (% of control), % at 10 µM. RGS4-Galphao binding, multiplexed bead flow cytometry; actives lie on both sides; in the data active means binding response below about 74% or above about 130%; inactive means in between
RGS19-Gao single: RGS19-Galphao interaction regulation, single point confirmation. actives 5% (n = 1,700). response (percent of control binding), % at 10 µM. AID 1841. shares compounds with RGS16-Gao. bead-based flow cytometry RGS19-Galphao binding; actives lie on both sides; in the data active means response below about 50% or above about 160%; inactive means in between;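 further: 100% = no compound control and 0% = blank background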
* hit, by the source's call; ? = inconclusive; . = no result given; [ ] = remark or other dose. Unless noted, how the calls were made is not given here.

SMILES	RGS4-Gao reg	RGS16-Gao	Avidin bead fluor	RGS8-Gao	GSH fluor	RGS7-Gao	RGS4-Gao HTS	Biotin-avidin	RGS8-Gao confirm	RGS7-Gao single	RGS16-Gao conf	RGS4-Gao single	RGS19-Gao single
COc1ccc(NS(=O)(=O)c2ccc3nc(COc4ccc(Cl)c(C)c4)[nH]c3c2)cc1	95.7	108.1	10	99.8	11	102.4	.	.	.	.	.	.	.
Cc1nc2ccccc2cc1C(=O)Nc1ccccc1Cl	148.4	150.0	12	139.7	14	156.8*[activator]	148.4*	-0.4	100.6	104.1	100.1	101.7	99.5
COCCCNC(=O)c1ccccc1Oc1ccccc1	97.0	100.0	7	100.3	15	97.3	.	.	.	.	.	.	.
C=CCCC(=O)Nc1nc(C)c(-c2csc(Nc3cc(OC)ccc3OC)n2)s1	105.0	101.6	27	103.5	22	102.9	.	.	.	.	.	.	.
CCSc1nnc(Nc2ccccc2)s1	14.6*	20.6*	7	41.9*	11	24.8*	.	-0.6	100.8	92.2	100.7	96.5	99.2
O=C(Nc1ccccc1F)c1ccc(COc2ccc(Cl)cc2Cl)o1	100.7	106.0	7	103.1	16	101.5	.	.	.	.	.	.	.
O=C(CO/N=C/c1ccccc1O)N1CCc2ccccc21	113.8	190.8*[activator]	16	121.9	5	114.8	113.8*	-0.6	98.8	94.7	95.5	97.9	102.5
CCC(C)[C@H](NC(=O)NCc1ccc(S(N)(=O)=O)cc1)C(=O)O (some centres not stated)	100.2	100.4	4	102.7	.	?	.	.	.	.	.	.	.
C/C(=N\NC(=O)CSCc1ccc(Cl)cc1)c1ccc2c(c1)OCCO2	104.0	103.0	3	99.2	22	100.8	.	.	.	.	.	.	.
COc1ccc(N/C=C/C(=O)c2ccc(Cl)cc2)cc1	127.9	60.8	11	60.0*	10	125.4	127.9*	-0.8	99.3	102.0	104.5	102.2	100.2
CC(C)N(C)CCOC(=O)C1COc2ccccc2O1 (configuration not stated)	106.2	103.8	8	104.8	.	?	.	.	.	.	.	.	.
NC(=O)c1cc2cc([N+](=O)[O-])ccc2oc1=O	103.4	103.4	9	99.5	13	?	.	.	.	.	.	.	.
O=C(CN1CCN(Cc2ccccc2F)C1=O)NCCc1ccc(Cl)cc1	106.7	102.4	60*	100.0	27	158.7*[activator]	106.7*	-0.6	99.7	102.5	99.1	98.2	99.5
S=C1SCN(Cc2cccnc2)CN1Cc1cccnc1	99.6	99.0	4	102.5	.	?	.	.	.	.	.	.	.
O=C(Cc1ccccc1)Nn1c(O)c(/C=C2\C=Nc3ccccc32)sc1=S	98.8	262.2*[activator]	5	136.8	12	99.7	98.8*	-0.5	100.2	103.0	100.9	103.1	97.7
COc1ccc(NC(=O)Nc2nnc(-c3ccccc3SCc3ccccc3)s2)cc1	.	.	.	.	33	.	.	0.1	102.6	104.5	105.4	102.8	103.6
CC(C)c1onc(C(=O)N2CCCCC2C)c1[N+](=O)[O-] (configuration not stated)	27.7*	-44.8	-1	30.3*	14	23.3*	.	-1.1	104.3	101.6	107.2	101.0	103.0
Cc1ccc(N(CC(=O)N2CCN(C3CCCCC3)CC2)S(=O)(=O)c2cccnc2)cc1	109.0	259.8*[activator]	8	134.7	11	108.1	109.0*	.	.	.	.	.	.
Cc1onc(-c2ccccc2Cl)c1C(=O)Nc1ncn[nH]1	85.8	-1.7*	6	71.6	5	86.7	85.8*	1.5	98.5	81.9	98.3	89.0	81.4
Cc1ccc([N+](=O)[O-])cc1NC(=O)Cc1ccc(F)cc1	.	.	.	.	11	.	.	0.8	98.5	101.5	102.1	101.6	99.4
CC(C)CNC(=O)c1ccc(COc2ccc(Cl)cc2Cl)o1	51.6	44.8	2	59.8*	21	48.5*	51.6*	-1.5	100.4	96.1	99.4	97.8	107.7
O=C(CSC(=S)N1CCCCC1)Nc1ncc2c(n1)CC(c1ccco1)CC2=O (configuration not stated)	181.0*[activator]	165.7	7	143.9*[activator]	.	?	.	0.3	95.1	94.8	96.6	94.2	94.1
CCOC(=O)CSc1nc2ccccc2c(=O)n1CC1COc2ccccc2O1 (configuration not stated)	-25.9*	-137.7	-4	0.8*	18	-13.9*	.	-5.8	115.6	130.4*[activator]	120.2	123.7	122.3
CNC(=O)c1cccc2cccc(Sc3ccccc3C(=O)O)c12	102.9	99.2	3	100.0	.	?	.	.	.	.	.	.	.
Cc1nn(-c2ccccc2)c2c1C1(C(=O)N(C(C)C)c3ccccc31)C(C#N)=C(N)O2 (configuration not stated)	102.8	97.0	7	102.6	65	100.1	.	.	.	.	.	.	.
SMILES	RGS4-Gao reg	RGS16-Gao	Avidin bead fluor	RGS8-Gao	GSH fluor	RGS7-Gao	RGS4-Gao HTS	Biotin-avidin	RGS8-Gao confirm	RGS7-Gao single	RGS16-Gao conf	RGS4-Gao single	RGS19-Gao single
O=C(CN1C(=O)COc2ccccc21)N(Cc1ccc2c(c1)OCO2)CC1CCCO1 (configuration not stated)	105.9	105.0	5	103.6	25	98.2	.	.	.	.	.	.	.
CC(C)CCN(C(=S)Nc1cccc(F)c1)C1CCN(C(C)C)CC1	100.8	101.9	6	104.3	15	107.5	.	.	.	.	.	.	.
COc1ccc(C(=O)CN2C(=O)NC(C)(c3ccccc3)C2=O)cc1OC (configuration not stated)	100.8	101.6	9	99.5	20	98.5	.	.	.	.	.	.	.
COC(=O)c1sccc1NC(=O)c1cc(C)on1	98.8	.	.	109.9	44	96.0	.	-0.6	99.5	102.8	102.2	100.3	112.2
O=C1c2ccccc2C(=O)c2cc(NC(=O)C3CC3)ccc21	101.1	89.7	6	102.0	15	97.5	.	.	.	.	.	.	.
Cc1nccn1S(=O)(=O)c1ccc(Br)cc1Br	145.4	126.7	92*	113.9	10	168.4*[activator]	145.4*	.	.	.	.	.	.

Source: PubChem BioAssay (NMMLSC)
